Results on 38 compounds are retold here after ChEMBL document CHEMBL1157539, “Thousands of chemical starting points for antimalarial lead identification” (Nature, 2010).

Several values for one entry are separate records, joined by “and”; a condition that tells them apart may be missing. Equal entries are not always repeated.

The first assay has as its system Plasmodium falciparum. The assay can be described thus: GSK_TCMDC: Inhibition of Plasmodium falciparum 3D7 in whole red blood cells, using parasite LDH activity as an index of growth. Test compounds present at 2uM. The format is functional.
In the case of `Cc1cc(O)cc2c(C3CCN(CC4CCC(NC(=O)/C=C/c5ccccc5Cl)CC4)CC3)c[nH]c12` (stereo unspecified), the Inhibition is 99%.

Regarding `O=C(/C=C/c1ccc(Cl)c(Cl)c1)NC1CCC(CN2CCC(c3c[nH]c4ccccc34)C(O)C2)CC1` (stereo unspecified), the Inhibition was 100%.

Compound `Cc1[nH]c2ccccc2c1C1=CCN(CCCCC2(C)C(=O)Nc3cccc(F)c32)CC1` (stereo unspecified) had an Inhibition of 95%.

`Cc1cccc(N2CCN(Cc3cc(Cl)ccc3O)CC2)c1C.O=C(O)C(=O)O` had an Inhibition of 96%.

`COc1ccc(CC(C)NCC(O)c2cccc(Br)c2)cc1` (stereo unspecified) came in with an Inhibition of 99%.

For `CO/C(=C\C=C\c1cc2cc(Cl)c(Cl)cc2[nH]1)C(=O)N[C@H]1CN2CCC1CC2`, the Inhibition turned out to be 82%.

On to `S=C(Nc1ccc2c(c1)OCCO2)NC1CCC(CN2CCC(c3c[nH]c4ccccc34)CC2)CC1` (stereo unspecified), for which the Inhibition was 96% and 92%.

`Brc1cnc(NC2=NCCN2)c(Br)c1.Cl`: the Inhibition is given as 99%.

Compound `Oc1ccccc1CNCC(O)c1cc(C(F)(F)F)cc(C(F)(F)F)c1` (stereo unspecified) came in with an Inhibition of 99%.

`O=C(/C=C/c1ccc(Cl)cc1Cl)NC1CCC(CN2CCC(c3c[nH]c4ccccc34)CC2)CC1` (stereo unspecified): the Inhibition came to 100%.

Compound `CCOC(=O)c1c(C)n(C2CCCCC2)c2cc(Br)c(O)cc12` showed an Inhibition of 98%.

On to `Br.COc1ccc(CC(C)NCC(O)c2cccc(C(F)(F)F)c2)cc1F` (stereo unspecified), for which the Inhibition was 91%.

`CN(c1cc(NC(=O)c2cccs2)ccn1)C1CCN(Cc2ccccc2)CC1.O=C(O)C(F)(F)F` showed an Inhibition of 92%.

Regarding `Cl.N#Cc1c(F)cc(N2CCC(NCC[C@H](N)Cc3ccc(F)c(F)c3)CC2)cc1F`, the Inhibition was 100%.

For `CC[C@H]1CN2CC[C@@H]1C[C@H]2[C@H](O)c1cc(-c2cc(Cl)cc(Cl)c2)nc2ccc(OC)cc12`, the Inhibition is on record as 99%.

`CC[C@H]1CN2CC[C@@H]1C[C@H]2[C@H](O)c1cc(-c2ccccc2)nc2ccc(O)cc12.Cl`: the Inhibition turned out to be 99%.

`COC(=O)c1ccc(CC(C)NCC(O)c2cccc(Br)c2)cc1` (stereo unspecified) showed an Inhibition of 99%.

`Cc1cc(-c2ncc[nH]2)ccc1-c1ccc(C(=O)N2CCc3cc4c(cc32)C2(CCN(C)CC2)CO4)cc1.Cl` came in with an Inhibition of 100%.

Compound `CCCCCCCN1C2CCC1CC(CCOc1ccnc3ccc(OC)cc13)C2` (stereo unspecified) gave an Inhibition of 98%.

As to `Oc1ccc2[nH]cc(C3=CCN(CCc4ccccc4)CC3)c2c1`, the Inhibition came out at 96%.

`CC(=O)C1(c2ccccc2)CCN(CCC2(c3ccc(Cl)c(Cl)c3)CN(C(=O)c3cccc(Cl)c3)CCO2)CC1` (stereo unspecified) displayed an Inhibition of 90%.

In the case of `COc1ccc(NC(=S)NC(NC(=O)CF)C(Cl)(Cl)Cl)cc1[N+](=O)[O-]` (stereo unspecified), the Inhibition came to 97%.

The compound `CN1CC=C(c2c[nH]c3ccc(Sc4ccccc4)cc23)CC1.O=C(O)/C=C/C(=O)O` returned an Inhibition of 98%.

The compound `CN(C)c1cccc(CN2CC=C(c3c[nH]c4ccc(Cl)cc34)CC2)c1` gave an Inhibition of 93%.

Consider `O=C(Nc1ccc(Cl)c(Cl)c1)N1CCC(CN2CCC(c3c[nH]c4ccccc34)CC2)CC1`, for which the Inhibition came to 100%.

For `CC(=O)N(Cc1ccc(-c2ccc(CNCCc3ccccc3)cc2)cc1)C1CCN(Cc2ccccc2)CC1.O=C(O)C(F)(F)F`, the Inhibition is 95%.

`COC(=O)c1ccc(CC(C)NCC(O)c2cccc(C(F)(F)F)c2)cc1C` (stereo unspecified) returned an Inhibition of 93%.

In turn, `O=C(NC1CCC(CN2CCC(c3c[nH]c4ccccc34)CC2)CC1)c1cc(-c2ccccc2Cl)oc1C(F)(F)F` (stereo unspecified) returned an Inhibition of 99%.

`O=C(/C=C/c1ccc(Cl)c(Cl)c1)N1CCC(CN2CCC(c3cn(CC(=O)N4CCCCC4)c4ccccc34)CC2)CC1.O=C(O)C(F)(F)F` displayed an Inhibition of 100%.

`CN1CC=C(C=Cc2c[nH]c3ccccc23)CC1` returned an Inhibition of 86%.

In turn, `COCCNCc1ccc(-c2ccc(CN(C(=O)NC3CCCCC3)C3CCN(Cc4ccccc4)CC3)cc2)cc1.O=C(O)C(F)(F)F` returned an Inhibition of 94%.

Compound `COc1ccc(CC(C)NCC(O)c2cccc(Cl)c2F)cc1` (stereo unspecified) came in with an Inhibition of 88%.

With `COc1cccc(C=CC(=O)NC2CCC(CN3CCC(c4c[nH]c5ccccc45)CC3)CC2)c1OC` (stereo unspecified), the Inhibition is listed as 100%.

In turn, `Cc1[nH]c2ccc(O)cc2c1C1CCN(CC2CCC(NC(=O)/C=C/c3ccc(Cl)c(Cl)c3)CC2)CC1` (stereo unspecified) yielded an Inhibition of 100%.

`COc1ccc(C=CC(=O)N2CCC(CN3CCC(c4c[nH]c5ccccc45)CC3)CC2)cc1OC` registered an Inhibition of 94%.

For the compound `CCOC(C(=O)OCC1CCCN(C)C1)(c1ccccc1)c1ccccc1` (stereo unspecified), the Inhibition amounted to 98%.

`CCCCC/C=C/C(=O)NC1CCC(CN2CCC(c3c[nH]c4ccccc34)CC2)CC1` (stereo unspecified) came in with an Inhibition of 87%.

In turn, `CN1CCN(c2ccc3[nH]c(-c4ccc5[nH]c(-c6ccc(O)cc6)nc5c4)nc3c2)CC1.Cl.O` displayed an Inhibition of 99%.

A further assay relates to Plasmodium falciparum. The assay can be described thus: GSK_TCMDC: Inhibition of Plasmodium falciparum Dd2 in whole red blood cells, using parasite LDH activity as an index of growth. Test compounds present at 2uM. Type of assay: functional.
As for `Cc1cc(O)cc2c(C3CCN(CC4CCC(NC(=O)/C=C/c5ccccc5Cl)CC4)CC3)c[nH]c12` (stereo unspecified), the Inhibition came to 84%.

For `O=C(/C=C/c1ccc(Cl)c(Cl)c1)NC1CCC(CN2CCC(c3c[nH]c4ccccc34)C(O)C2)CC1` (stereo unspecified), the Inhibition is on record as 87%.

`Cc1[nH]c2ccccc2c1C1=CCN(CCCCC2(C)C(=O)Nc3cccc(F)c32)CC1` (stereo unspecified): the Inhibition was 90%.

In turn, `Cc1cccc(N2CCN(Cc3cc(Cl)ccc3O)CC2)c1C.O=C(O)C(=O)O` had an Inhibition of 96%.

The compound `COc1ccc(CC(C)NCC(O)c2cccc(Br)c2)cc1` (stereo unspecified) gave an Inhibition of 93%.

For the compound `CO/C(=C\C=C\c1cc2cc(Cl)c(Cl)cc2[nH]1)C(=O)N[C@H]1CN2CCC1CC2`, the Inhibition is on record as 36%.

On to `S=C(Nc1ccc2c(c1)OCCO2)NC1CCC(CN2CCC(c3c[nH]c4ccccc34)CC2)CC1` (stereo unspecified), for which the Inhibition was 1% and 7%.

On to `Brc1cnc(NC2=NCCN2)c(Br)c1.Cl`, for which the Inhibition is given as 0%.

As for `Oc1ccccc1CNCC(O)c1cc(C(F)(F)F)cc(C(F)(F)F)c1` (stereo unspecified), the Inhibition amounted to 100%.

Consider `O=C(/C=C/c1ccc(Cl)cc1Cl)NC1CCC(CN2CCC(c3c[nH]c4ccccc34)CC2)CC1` (stereo unspecified), for which the Inhibition is reported as 79%.

As to `CCOC(=O)c1c(C)n(C2CCCCC2)c2cc(Br)c(O)cc12`, the Inhibition is reported as 71%.

Take `Br.COc1ccc(CC(C)NCC(O)c2cccc(C(F)(F)F)c2)cc1F` (stereo unspecified): the Inhibition is 65%.

As for `CN(c1cc(NC(=O)c2cccs2)ccn1)C1CCN(Cc2ccccc2)CC1.O=C(O)C(F)(F)F`, the Inhibition amounted to 87%.

`Cl.N#Cc1c(F)cc(N2CCC(NCC[C@H](N)Cc3ccc(F)c(F)c3)CC2)cc1F` gave an Inhibition of 26%.

`CC[C@H]1CN2CC[C@@H]1C[C@H]2[C@H](O)c1cc(-c2cc(Cl)cc(Cl)c2)nc2ccc(OC)cc12` displayed an Inhibition of 97%.

`CC[C@H]1CN2CC[C@@H]1C[C@H]2[C@H](O)c1cc(-c2ccccc2)nc2ccc(O)cc12.Cl` came in with an Inhibition of 99%.

Consider `COC(=O)c1ccc(CC(C)NCC(O)c2cccc(Br)c2)cc1` (stereo unspecified), for which the Inhibition was determined as 88%.

`Cc1cc(-c2ncc[nH]2)ccc1-c1ccc(C(=O)N2CCc3cc4c(cc32)C2(CCN(C)CC2)CO4)cc1.Cl` returned an Inhibition of 98%.

As to `CCCCCCCN1C2CCC1CC(CCOc1ccnc3ccc(OC)cc13)C2` (stereo unspecified), the Inhibition came to 88%.

`Oc1ccc2[nH]cc(C3=CCN(CCc4ccccc4)CC3)c2c1` came in with an Inhibition of 60%.

Compound `CC(=O)C1(c2ccccc2)CCN(CCC2(c3ccc(Cl)c(Cl)c3)CN(C(=O)c3cccc(Cl)c3)CCO2)CC1` (stereo unspecified) showed an Inhibition of 61%.

In the case of `COc1ccc(NC(=S)NC(NC(=O)CF)C(Cl)(Cl)Cl)cc1[N+](=O)[O-]` (stereo unspecified), the Inhibition worked out at 0%.

Turning to `CN1CC=C(c2c[nH]c3ccc(Sc4ccccc4)cc23)CC1.O=C(O)/C=C/C(=O)O`, the Inhibition stood at 99%.

For the compound `CN(C)c1cccc(CN2CC=C(c3c[nH]c4ccc(Cl)cc34)CC2)c1`, the Inhibition is 87%.

Compound `O=C(Nc1ccc(Cl)c(Cl)c1)N1CCC(CN2CCC(c3c[nH]c4ccccc34)CC2)CC1` had an Inhibition of 69%.

Compound `CC(=O)N(Cc1ccc(-c2ccc(CNCCc3ccccc3)cc2)cc1)C1CCN(Cc2ccccc2)CC1.O=C(O)C(F)(F)F` showed an Inhibition of 15%.

The compound `COC(=O)c1ccc(CC(C)NCC(O)c2cccc(C(F)(F)F)c2)cc1C` (stereo unspecified) yielded an Inhibition of 74%.

In turn, `O=C(NC1CCC(CN2CCC(c3c[nH]c4ccccc34)CC2)CC1)c1cc(-c2ccccc2Cl)oc1C(F)(F)F` (stereo unspecified) returned an Inhibition of 7%.

In turn, `O=C(/C=C/c1ccc(Cl)c(Cl)c1)N1CCC(CN2CCC(c3cn(CC(=O)N4CCCCC4)c4ccccc34)CC2)CC1.O=C(O)C(F)(F)F` registered an Inhibition of 65%.

The compound `CN1CC=C(C=Cc2c[nH]c3ccccc23)CC1` showed an Inhibition of 64%.

`COCCNCc1ccc(-c2ccc(CN(C(=O)NC3CCCCC3)C3CCN(Cc4ccccc4)CC3)cc2)cc1.O=C(O)C(F)(F)F`: the Inhibition amounted to 84%.

Turning to `COc1ccc(CC(C)NCC(O)c2cccc(Cl)c2F)cc1` (stereo unspecified), the Inhibition is on record as 59%.

On to `COc1cccc(C=CC(=O)NC2CCC(CN3CCC(c4c[nH]c5ccccc45)CC3)CC2)c1OC` (stereo unspecified), for which the Inhibition is recorded as 40%.

For the compound `Cc1[nH]c2ccc(O)cc2c1C1CCN(CC2CCC(NC(=O)/C=C/c3ccc(Cl)c(Cl)c3)CC2)CC1` (stereo unspecified), the Inhibition is 95%.

As to `COc1ccc(C=CC(=O)N2CCC(CN3CCC(c4c[nH]c5ccccc45)CC3)CC2)cc1OC`, the Inhibition was found to be 4%.

In the case of `CCOC(C(=O)OCC1CCCN(C)C1)(c1ccccc1)c1ccccc1` (stereo unspecified), the Inhibition is on record as 3%.

Take `CCCCC/C=C/C(=O)NC1CCC(CN2CCC(c3c[nH]c4ccccc34)CC2)CC1` (stereo unspecified): the Inhibition was found to be 11%.

Turning to `CN1CCN(c2ccc3[nH]c(-c4ccc5[nH]c(-c6ccc(O)cc6)nc5c4)nc3c2)CC1.Cl.O`, the Inhibition is listed as 100%.

The term Inhibition denotes the share of the control response that was lost under treatment.
